KDM5B inh: blocks human KDM5B histone demethylase activity; Q9UGL1; KDM5B demethylase, FDH-coupled NADH fluorescence (FDH is formaldehyde dehydrogenase); Potency, µM (top dose mostly 57.7 µM), actives largely listed as inhibitors; hit rate 2.6% among 220,000; active = well fitted inhibition curve with a large enough effect; note: 0% is about no effect; nearly all actives have a fitted effect of over 70% in size
Target sequence (Q9UGL1 whole entry, looked up): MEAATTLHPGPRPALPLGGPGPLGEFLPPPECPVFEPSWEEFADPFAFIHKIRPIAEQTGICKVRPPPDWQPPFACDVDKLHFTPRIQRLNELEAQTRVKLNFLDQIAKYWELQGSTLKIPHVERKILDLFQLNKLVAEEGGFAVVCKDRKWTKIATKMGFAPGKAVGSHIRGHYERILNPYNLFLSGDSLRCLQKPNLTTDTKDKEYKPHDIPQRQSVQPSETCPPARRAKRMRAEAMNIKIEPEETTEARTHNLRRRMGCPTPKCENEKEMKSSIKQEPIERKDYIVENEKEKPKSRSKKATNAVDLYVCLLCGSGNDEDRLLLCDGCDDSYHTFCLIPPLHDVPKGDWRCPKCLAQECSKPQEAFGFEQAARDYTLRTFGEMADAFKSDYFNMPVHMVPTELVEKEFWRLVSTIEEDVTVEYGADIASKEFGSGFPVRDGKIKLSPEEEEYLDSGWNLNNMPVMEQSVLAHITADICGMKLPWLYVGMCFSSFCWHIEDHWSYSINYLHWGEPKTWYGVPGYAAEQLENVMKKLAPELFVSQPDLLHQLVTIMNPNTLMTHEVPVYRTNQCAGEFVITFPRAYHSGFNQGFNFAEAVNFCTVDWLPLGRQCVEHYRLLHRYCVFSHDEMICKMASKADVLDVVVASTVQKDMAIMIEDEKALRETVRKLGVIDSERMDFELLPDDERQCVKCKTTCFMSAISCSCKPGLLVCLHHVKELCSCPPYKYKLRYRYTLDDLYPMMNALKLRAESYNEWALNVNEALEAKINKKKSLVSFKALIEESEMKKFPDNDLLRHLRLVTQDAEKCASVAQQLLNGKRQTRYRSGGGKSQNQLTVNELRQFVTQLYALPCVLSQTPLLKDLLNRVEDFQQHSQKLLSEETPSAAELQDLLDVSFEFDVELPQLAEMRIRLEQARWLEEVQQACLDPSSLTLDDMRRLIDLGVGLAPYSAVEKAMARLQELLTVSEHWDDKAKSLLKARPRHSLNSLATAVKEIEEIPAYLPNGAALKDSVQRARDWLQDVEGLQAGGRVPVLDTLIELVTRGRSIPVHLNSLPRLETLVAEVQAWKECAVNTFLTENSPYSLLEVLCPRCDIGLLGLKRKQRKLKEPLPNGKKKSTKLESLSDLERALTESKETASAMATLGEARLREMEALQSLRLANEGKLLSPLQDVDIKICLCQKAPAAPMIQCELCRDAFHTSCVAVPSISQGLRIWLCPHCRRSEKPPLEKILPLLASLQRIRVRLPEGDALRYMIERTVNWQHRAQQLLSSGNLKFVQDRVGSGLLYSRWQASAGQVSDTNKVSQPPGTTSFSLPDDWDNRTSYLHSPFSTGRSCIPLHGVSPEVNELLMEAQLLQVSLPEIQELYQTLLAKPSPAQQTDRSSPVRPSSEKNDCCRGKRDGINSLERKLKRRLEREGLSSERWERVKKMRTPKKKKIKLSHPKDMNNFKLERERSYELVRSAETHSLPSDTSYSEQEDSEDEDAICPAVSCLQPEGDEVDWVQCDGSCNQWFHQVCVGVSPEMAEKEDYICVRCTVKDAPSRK
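KDM5BΔAP (200 nM final) in 50 mM HEPES pH 7.5, 0.01% Tween-20 was preincubated 10 min at RT with compound over a concentration range. Substrate mix (H3K4me3 12.5 µM, α-KG 25 µM, Fe²⁺, ascorbate, NAD⁺, FDH) was added, and NADH fluorescence change over 30 min gave dose-response curves.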
* = called active by the depositor; i = inactive; ! = not confirmed by another sample. The full list was thinned out, with hits kept by preference. Potency is the fitted concentration of half-maximal effect.

SMILES	KDM5B inh
CCC(C)[C@H](NC(=O)NCCc1ccc(Cl)cc1)C(=O)O (stereo not given in full)	i
O=C1NC2CCCCC2=C1CC(=O)N1CCCCC1 (stereo not given)	i
CCc1[nH]c2c(CNC(=O)C3(C)CCCCO3)cc(F)cc2c1C (stereo not given)	20µM*
CCN(Cc1ccccc1)C(=O)CCC[C@@H]1[C@H]2CCCN3CCC[C@@H](CN1Cc1cccnc1)[C@@H]23	i
COc1ccc(-c2ccc3c(n2)CN(CCOc2ccccc2)C(=O)CO3)cc1	13µM*
CC(=O)OCc1cc(=O)n2nc(C3CCCCC3)sc2n1	i
CCn1nc(C(=O)Nc2nc(C(C)(C)C)cs2)c2ccccc2c1=O	i
Cc1cc(C)c2oc(-c3cc(NC(=O)c4cccnc4)cc(C)c3O)nc2c1	i
O=C(Cn1nc2c(cc1=O)CCCC2)NCCN1CCOCC1	i
COc1ccc(NC(=O)CSc2nnc(-n3nc(C)cc3C)n2N)cc1Cl	i
CN(C(=O)c1cnc2n[nH]c(-c3ccccc3)c2n1)c1ccccc1	i
CC(O)c1cc2n(n1)CCN(Cc1cc(=O)n3nc(C4CC4)sc3n1)C2 (stereo not given)	25µM*
CN1CCN(c2ccc(-c3noc([C@@H]4CCCN4CCCc4ccccc4)n3)cn2)CC1	32µM*
CC(C)NC(=S)N/N=C/C(Cl)=C/c1ccccc1	i
CN(Cc1cccc(F)c1)C(=O)c1cccc(NS(C)(=O)=O)c1	i
O=C1NCCCCCCN(Cc2ccncc2)[C@@H]2CN(S(=O)(=O)c3ccc4c(c3)CCC4)CC[C@H]12	i
O=C(Cc1ccc(F)cc1)NCc1nnc2c(-c3nc(C4CC4)no3)cccn12	32µM*
COc1ccc(CCNC(=S)Nc2cccc(F)c2)cc1	i
COc1ccc(CN2C(=O)C3(CCOCC3)CC2c2nnnn2C(C)(C)C)cc1 (stereo not given)	i
Cc1cccc(NC(=O)N2CCCC(c3nnnn3C)C2)c1 (stereo not given)	i
CN(CCc1noc(C2CN(Cc3ccc(F)c(F)c3)C2)n1)C(=O)C1CC1	i
O=C(CCC[C@@H]1[C@H]2CCCN3CCC[C@@H](CN1Cc1ccccc1)[C@@H]23)N1CCOCC1	i
CCNc1cc(N2CCC(CCC(=O)N3CCN(c4cccc(OC)c4)CC3)CC2)ncn1	i
CCCC1=Nc2cc(C(=O)NCCc3ccc(OC)c(OC)c3)ccc2Sc2ccccc21	i
c1coc(-c2nc3ccncc3[nH]2)c1	32µM*!
SMILES	KDM5B inh
CCOc1ccc(C(=O)Nc2nc(C)cs2)cc1OCC	i
CCOc1ccc(-c2cc3c(=O)n(CC(=O)NCc4ccc(C)cc4)ccn3n2)cc1	i
CN1CCCC2(CCN(C(=O)CCCOc3ccccc3)C2)C1=O (stereo not given)	i
Cn1nc(C2CCCN2)c2c(C(=O)NCc3ccncc3)cc(C3CC3)nc21 (stereo not given)	79µM*
CN(Cc1nccs1)c1cc(C2CC(O)C2)ncn1 (stereo not given)	i
COc1ccccc1C(=O)N1CCC(O)(c2ccccc2)[C@H](N(C)C)C1 (stereo not given in full)	i
COc1ccccc1C1CC(=O)N(c2cccc(F)c2)C2=C1C(=O)OC2 (stereo not given)	i
COc1cc(-c2ccnc3nc(CCc4ccccc4)nn23)cc(OC)c1OC	14µM*
CCc1nc2c(c(-c3ccc(Cl)cc3)n1)CN(Cc1ccc(OC)cc1)CC2	18µM*
CN(CC(=O)Nc1cccc(F)c1)CC(=O)Nc1cccc2ccccc12	i
CC(C)(C)C(=O)NCCc1csc2nc(-c3ccc(F)cc3)nn12	i
CC(C)c1ccc(Nc2c(-c3ccsc3)nc3ccc(Cl)cn23)cc1	i
CC(=O)c1ccc(N2CCN(C(=O)c3cc4c(-c5ccc(Cl)cc5)nn(C)c4s3)CC2)cc1	i
COc1cccc(NC(=O)CN(C)CC(=O)Nc2c(C)cccc2C)c1	i
CC(Sc1nnnn1C)C(=O)c1ccc(F)c(F)c1 (stereo not given)	i
COc1cccc(-c2nccc3c(=O)cc(N(C)C)oc23)c1	32µM*
COC(=O)[C@@H]1Cc2c([nH]c3ccccc23)[C@H]2C[C@@H](NC(C)C)C[C@@H](c3ccccc3)N21	11µM*
O=C(Nc1cnc(-c2ccccc2)nc1)c1ccccc1	i
CCCCCCNC(=O)CCNC(=O)c1cccc(C)c1	i
Nc1c(Cl)cc(Nc2ncccc2[N+](=O)[O-])cc1Cl	i
CS(=O)(=O)N1CCC(OC2CCN(C(=O)Cc3c[nH]c4ccccc34)CC2)CC1	i
COCCn1ccnc1C1CCN(C(=O)c2ccc3n[nH]nc3c2)CC1	i
COc1cc(OC)cc(-c2onc(C)c2C(=O)NCCOc2ccccc2)c1	i
O=C(c1cc(F)ccc1F)N1CCC2(CC1)NC(=O)N(Cc1ccc(F)cc1)C2=O	i
CC(C)CN(CC(C)C)C(=O)COC(=O)c1cc(=O)[nH]c2ccccc12	i
